Inconclusive results are not listed. Unmarked numbers belong to inactive results. Activity calls are given as the source filed them. The call rests on the fitted dose curve.
target: Retinoic acid receptor RXR-alpha (Homo sapiens) (UniProt P19793); experiment: qHTS assay to identify small molecule agonists of the RXR signaling pathway (AID 1159527); settings: HEK293T RXRa-UAS-bla, beta-lactamase ratio, 16 h; series mostly up to 76.8 µM; activation: at the top concentration; further: nearly all actives have a fitted effect of over 35% in size
Sequence (P19793 whole entry, looked up): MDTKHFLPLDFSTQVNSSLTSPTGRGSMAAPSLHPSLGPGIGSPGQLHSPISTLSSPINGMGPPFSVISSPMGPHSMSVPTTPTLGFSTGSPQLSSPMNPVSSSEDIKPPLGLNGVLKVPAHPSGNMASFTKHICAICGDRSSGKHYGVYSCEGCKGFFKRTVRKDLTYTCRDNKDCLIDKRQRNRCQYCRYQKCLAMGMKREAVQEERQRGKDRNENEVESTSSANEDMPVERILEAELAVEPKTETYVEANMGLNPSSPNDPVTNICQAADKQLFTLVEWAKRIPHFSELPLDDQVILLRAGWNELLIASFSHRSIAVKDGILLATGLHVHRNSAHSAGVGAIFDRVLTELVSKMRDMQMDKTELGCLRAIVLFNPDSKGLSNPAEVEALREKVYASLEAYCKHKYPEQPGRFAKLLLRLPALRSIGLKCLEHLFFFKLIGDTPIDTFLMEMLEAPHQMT
From the text: U.S. Tox21 Program National Center for Advancing Translational Sciences [NCATS] NIH Chemical Genomics Center [NCGC] U.S. Environmental Protection Agency [EPA] National Institutes of Environmental Health Sciences [NIEHS] National Toxicology Program [NTP] U.S. Food and Drug Administration [FDA] Tox21 Assay Overview: The Retinoid X receptor (RXR), a nuclear hormone receptor expressed in liver, spleen, placenta, epidermis, central nervous system. These receptors are able to form homo and heterodimers with other nuclear receptors and due to this heterodimerizing ability, RXR functions as master regulators producing diverse physiological effects. Three subtypes of RXR exist; alpha, beta and gamma. Retinoid X receptor alpha (RXR-alpha) has potential roles in metabolic signaling pathways, skin alopecia, dermal cysts, cardiac development, insulin sensitization etc. Therefore screening environmental chemicals on RXR-alpha signaling can be used for the studies focused on such therapeutic applications. For quantification of RXR-alpha ligands signaling, GeneBLAzer RXR alpha-UAS-bla HEK 293T (Life Technologies, Carlsbad, CA) cells containing a beta-lactamase reporter-gene under control of Retinoid X receptor-alpha response element were used to screen Tox21 10K library.
Tox21 Assay Protocol Summary: RXR-alpha HEK 293T cells were dispensed at 2,000 cells/6 uL of assay medium containing 2% charcoal-stripped FBS using a Multidrop Combi (ThermoFisher Scientific, Waltham, MA) dispenser. The assay was performed in black wall/clear-bottom 1536-well plates (Greiner Bio-One North America Inc. Monroe, NC). 9-cis retinoic acid was used as a positive control in the agonist mode screen. After the assay plates were incubated at 37 C and 5% CO2 for 5 hr, 23 nL of compounds dissolved in DMSO, positive controls or DMSO only were transferred to the assay plate by a Pintool station (Kalypsys, San Diego, CA). The assay plates were incubated at 37 C and 5% CO2 for 16 hr. One uL of LiveBLAzer B/G FRET substrate (Life Technologies) was added using a Flying Reagent Dispenser (Aurora Discovery, San Diego, CA) and the plates were incubated at room temperature for 2 hr. Fluorescence intensity (405 nm excitation, 460/530 nm emission) was measured using an Envision plate reader (PerkinElmer, Shelton, CT).
On the % scale 0 is the no-effect control and ±100 the full control effect; potency means the concentration at half of the fitted maximal effect.

Structure (SMILES)	activation	Potency
NCCCN(CCO)CCO	8.37%	–
CCCCCC/C=C/C=O	-0.733%	–
CNS(=O)(=O)Cc1ccc2[nH]cc(CCN(C)C)c2c1	13.2% [at 35.3 µM]	–
CN1CCC(OC(c2ccccc2)c2ccccc2)CC1	1.35% [at 35.3 µM]	–
C=Cc1c(C)c2cc3[nH]c(cc4nc(cc5nc(cc1[nH]2)C(C)=C5CCC(=O)O)C(CCC(=O)O)=C4C)c(C)c3C=C	2.52% [at 35.3 µM]	–
O=c1[nH]cnc2ccccc12	3.96%	–
CCN(CC)CCOC(=O)C1(c2ccccc2)CCCC1	0.687% [at 35.3 µM]	–
CCCCCCOC(=O)CCC	8.53%	–
Oc1ccc(Sc2ccc(O)cc2)cc1	-5.74%	–
CC(=O)SCc1ccco1	-10.6%	–
Cc1c(Cn2ccnc2)c2ccccc2n1CCC(=O)O	0.396% [at 35.3 µM]	–
CC(=O)c1c(C)c([N+](=O)[O-])c(C(C)(C)C)c([N+](=O)[O-])c1C	–	21.9 µM (active)
CCCCCOC(=O)c1ccc(O)cc1	-16%	–
CCCCCc1ccc(N)cc1	-16.2%	–
O=C(O)C1CCC(C(=O)O)CC1 (stereo not given)	–	5.48 µM (active)
O=c1c2ccccc2nnn1CCl	14.6%	–
CCCCCCCCCCCCCCCCCBr	-0.344% [at 15.8 µM]	–
O=C(Cl)c1ccc([N+](=O)[O-])cc1	23.8%	–
COCCCCCCCCOCCC[Si](C)(O[Si](C)(C)C)O[Si](C)(C)C	-16.3%	–
C1CCC2OC2C1 (stereo not given)	-2.56%	–

Structure (SMILES)	activation	Potency
Cc1ccc(O)c([C@H](CCN(C(C)C)C(C)C)c2ccccc2)c1	-19.1% [at 35.3 µM]	–
CC(=O)[C@@]1(O)CC[C@H]2[C@@H]3C[C@H](C)C4=CC(=O)CC[C@]4(C)[C@H]3CC[C@@]21C	-14.6% [at 35.3 µM]	–
CC[C@H](C)[C@H](N)C(=O)O	0.553% [at 35.3 µM]	–
CC1=CCC(C(C)C)C=C1 (stereo not given)	-16.2%	–
CCCCOC(=O)/C=C\C(=O)OCCCC	-8%	–
CN1CCC(=C2c3ccccc3CCc3sccc32)CC1	-12.8% [at 35.3 µM]	–
C=CC[N+]1([C@H]2C[C@H]3[C@@H]4CC[C@H]5C[C@H](OC(C)=O)[C@@H](N6CCCCC6)C[C@]5(C)[C@H]4CC[C@]3(C)[C@H]2OC(=O)CC)CCCCC1	-10% [at 35.3 µM]	–
CCc1nn(C2CCCCC2)c2cc(C3(C#N)CCC(C(=O)O)CC3)ccc12 (stereo not given)	-7.69%	–
CCOC(=O)C1=NN(c2ccccc2)C(=O)C1	-15.1%	–
O=C(C(=O)c1ccc(Br)cc1)c1ccc(Br)cc1	-4.31% [at 15.8 µM]	–
CC(C)NCC(O)c1cc(O)cc(O)c1 (stereo not given)	7.41% [at 35.3 µM]	–
CN(C)C/C=C(/c1ccc(Br)cc1)c1cccnc1	-0.254% [at 35.3 µM]	–
COC(=O)CSc1cc(N=c2sc(=O)n3n2CCCC3)c(F)cc1Cl	-11.1%	–
CCOC(=O)CC(=O)c1cc(F)c(Cl)nc1Cl	-5.69%	–
CNCC[C@@H](Oc1ccccc1C)c1ccccc1	-15% [at 35.3 µM]	–
CCOC(=O)[C@H](CCc1ccccc1)N[C@H]1CCc2ccccc2N(CC(=O)O)C1=O	-17.5% [at 35.3 µM]	–
C[C@@H](C1=C(CCN(C)C)Cc2ccccc21)c1ccccn1	-7.65% [at 35.3 µM]	–
C=C(C)C(=O)OC(C)C	2.91%	–
S=C(S)NCCNC(=S)S	-6.68%	–
CC(=O)OC/C=C/c1ccccc1	11.3%	–

— PubChem BioAssay (Tox21)
